Wnt act – Wnt/beta-catenin pathway activation | Wnt/beta-catenin reporter cell assay, activator, plate reader | activation, % at 9.35 µM | hit rate 1.2% among 300,000; in the data active means activation above about 30%, passing the limit was not always enough; inconclusive means no clear call, values can overlap the other calls;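 further: 0% = neutral control wells and 100% = positive control wells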
A3G deaminase – blocks human APOBEC3G single-stranded DNA deamination; Q9HC16; recombinant A3G, ssDNA deamination FAM/TAMRA fluorescence; inhibition, % at 20 µM; hit rate 0.28% among 330,000; AID 493012;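 active means inhibition of at least 40% at 20 µM, with no more than 30% in the related APOBEC3A deaminase screen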;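 further: plate controls were DMSO wells with A3G for no effect and wells lacking A3G enzyme for full effect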
Target sequence (Q9HC16 whole entry, looked up): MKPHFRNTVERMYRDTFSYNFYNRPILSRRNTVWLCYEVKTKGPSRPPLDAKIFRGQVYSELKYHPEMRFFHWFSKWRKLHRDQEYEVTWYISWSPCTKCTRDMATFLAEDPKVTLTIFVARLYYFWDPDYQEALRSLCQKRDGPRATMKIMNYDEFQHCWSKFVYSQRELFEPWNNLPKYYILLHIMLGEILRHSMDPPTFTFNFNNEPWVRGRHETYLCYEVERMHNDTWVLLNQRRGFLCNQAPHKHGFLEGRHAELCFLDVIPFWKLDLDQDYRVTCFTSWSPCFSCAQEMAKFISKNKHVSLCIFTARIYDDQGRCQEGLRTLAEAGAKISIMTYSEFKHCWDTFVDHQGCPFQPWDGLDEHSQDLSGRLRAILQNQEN
MITF act – increases MITF-driven TRPM1 promoter luciferase signal | SK-MEL-5 TRPM1-promoter luciferase, 24 h; % of positive control, neutral wells = 0 | activation, % at 12.5 µM | hit rate 0.75% among 300,000 | AID 588334;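 active means mean activation of at least 80% with every replicate also reaching 80%; inconclusive means mean reaches 80% but some replicate falls short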;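 further: 0% = neutral control wells and 100% = parthenolide positive control wells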
esBAF inh – SWI/SNF esBAF complex inhibition | mouse ES cells, Bmi1-luciferase knock-in reporter, 24 h; 100% = twice the neutral-well signal | reporter increase, % at 12.5 µM | hit rate 2% among 350,000 | AID 602393; in the data active means activation above about 40%; inconclusive means no clear call, values can overlap the other calls;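 further: 0% = median of the plate's neutral control wells and 100% = double that signal; a rise in the Bmi1 reporter signal indicates esBAF inhibition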
A3A deaminase – inhibitors of human APOBEC3A DNA deaminase; recombinant A3A, FAM/TAMRA ssDNA deamination fluorescence; inhibition, % at 20 µM; hit rate 0.41% among 330,000; AID 493011;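 active means at least 40% inhibition at 20 µM here, with at most 30% in a related deaminase screen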;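 further: plate controls were A3A with DMSO for no effect and wells lacking A3A enzyme for full effect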
PHOSPHO1 block – blocks human PHOSPHO1 phosphatase activity; Q8TCT1; recombinant PHOSPHO1, absorbance phosphatase assay; inhibition, % at 13.3 µM; hit rate 1.1% among 290,000; AID 1565; in the data active means inhibition above about 60%
Target sequence (Q8TCT1 whole entry, looked up): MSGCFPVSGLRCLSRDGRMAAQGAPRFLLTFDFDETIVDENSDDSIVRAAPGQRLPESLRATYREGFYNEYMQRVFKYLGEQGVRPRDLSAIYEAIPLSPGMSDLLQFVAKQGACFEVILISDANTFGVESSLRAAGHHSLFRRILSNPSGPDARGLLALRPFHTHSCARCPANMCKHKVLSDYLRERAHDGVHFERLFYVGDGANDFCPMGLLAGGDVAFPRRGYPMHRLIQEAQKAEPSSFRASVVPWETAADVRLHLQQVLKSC
An asterisk follows results filed as active; u = inconclusive; x = no result given. Hits are enriched below; roughly 3.6% of the tested compounds scored in any of these assays.

SMILES | Wnt act | A3G deaminase | MITF act | esBAF inh | A3A deaminase | PHOSPHO1 block
CC(C)Cn1cnc2c(SCc3ccccc3Cl)nc(N)nc21 | 1.2 | x | 25.7 | 54.5* | x | x
CCCCCCCCCn1c2c(c(=N)c3c1CCC3)CCC2 | x | -0.8 | x | -42.9 | 0.2 | 16.6
CCCCNc1nc(=S)[nH]c2cc(OC)c(OC)cc12 | x | -4.1 | x | -11.1 | -4.2 | 52.7
O=C(C[C@@H]1CC[C@H]2[C@@H](COC[C@H](O)CN2C(=O)c2ccccc2)O1)Nc1ccccc1 | x | x | x | 5.3 | x | x
O=C(C[C@@H]1CC[C@H]2[C@@H](COC[C@@H](O)CN2C(=O)Nc2ccc(C(F)(F)F)cc2)O1)NCC1CCCCC1 | x | x | x | 3.7 | x | x
O=C(O)c1ccccc1SCc1cn2ccccc2n1 | -1.8 | -7.1 | -3.8 | x | 0.0 | -21.2
C[C@H](CO)N1C[C@H](C)[C@H](CN(C)C(=O)c2ccccc2F)Oc2ncc(-c3cncnc3)cc2C1=O | x | x | x | -0.5 | x | x
O=C(O)c1cccc(-c2ccc3c(c2)OCO3)c1 | 7.5 | -8.8 | x | 5.0 | -1.1 | x
C[C@@H]1CN([C@H](C)CO)C(=O)Cc2cc(NS(=O)(=O)c3cn(C)cn3)ccc2O[C@@H]1CN(C)S(=O)(=O)c1ccc(Cl)cc1 | x | x | x | 2.0 | x | x
Cc1ccc(NC(=O)CC2SC(=O)N(c3ccccc3)C2=O)cc1 (stereo not drawn) | 32.5* | -1.5 | -10.8 | x | -3.3 | 1.5
O=c1[nH]c(N/N=C\c2ccc3c(c2)OCO3)nc2ccccc12 | -1.8 | -4.8 | 52.5 | -1.8 | 1.2 | 36.7
C[C@H](CO)N1C[C@H](C)[C@@H](CN(C)C)OCCCC[C@H](C)Oc2ccc(NS(=O)(=O)c3ccc(Cl)cc3)cc2C1=O | x | x | x | -5.8 | x | x
CC(=O)Nc1c(O)nc(SCC(=O)Nc2ccc(C(C)=O)cc2)[nH]c1=O | 1.5 | -5.2 | 76.9 | 75.5* | -0.5 | -1.4
CC(=O)c1c(C)[nH]c(C(=O)Nc2cccc3ccccc23)c1C | -3.2 | -4.3 | 4.3 | x | -3.8 | 15.1
Cc1cccc(C(=O)Nc2ccc(C(=O)Nc3ccc(O)cc3)cc2)c1 | 14.3 | -4.9 | -8.1 | -5.6 | 0.8 | 62.4*
Cc1cc(NC(=O)CSc2nnc(-c3ccc(Br)o3)n2Cc2ccccc2)no1 | x | -3.4 | -3.4 | x | 0.0 | 66.1*
C[C@@H]1CN([C@@H](C)CO)C(=O)c2cc(NC(=O)Nc3ccc4c(c3)OCO4)ccc2O[C@@H]1CN(C)Cc1ccc(C(F)(F)F)cc1 | x | x | x | 4.1 | x | x
Cc1ccc(-c2cn3c(n2)SCC3)cc1 | 65.2* | 2.3 | 22.9 | 6.6 | 2.9 | 0.6
Cc1ccc(-n2nc3ccc(N)cc3n2)cc1 | x | -3.7 | -3.8 | x | -1.5 | 20.0
Cc1cc(C(=O)CSc2nc3ccccc3o2)c(C)n1C1CC1 | x | 1.9 | x | 36.4 | 2.7 | 17.6
COc1ccccc1C(=O)N1C[C@@H]2[C@H](c3ccccc31)[C@@H](CO)N2Cc1ccc(F)cc1 | x | x | x | -6.4 | x | x
O=C(Nc1nnc(-c2ccc3c(c2)OCCO3)o1)C1CCCCC1 | 33.3* | -10.7 | 58.3 | x | -1.5 | -8.2
Cc1cccc2c(=O)c(C(=O)NCCc3ccccc3)c[nH]c12 | 5.4 | 1.4 | 39.2 | 52.3* | -2.0 | 8.5
CCn1c(=S)[nH]c2ccccc21 | 0.0 | -3.1 | 0.3 | -2.4 | -5.2 | 71.2*
COc1ccc(-c2nn(-c3ccccc3)cc2/C=C/C(=O)OCC(=O)Nc2ccccc2C#N)cc1 | -17.0 | -13.3 | -41.7 | x | -1.2 | 33.5
SMILES | Wnt act | A3G deaminase | MITF act | esBAF inh | A3A deaminase | PHOSPHO1 block
c1csc(-c2nn3c(C4COc5ccccc5O4)nnc3s2)c1 (stereo not drawn) | x | 9.3 | 10.3 | 33.5 | 0.9 | 69.3*
COc1ccccc1C(=O)N1C[C@H]2[C@@H](c3ccccc31)[C@H](CO)N2C(=O)Cc1cccnc1 | x | x | x | -1.4 | x | x
COc1ccc(CCNC2CC(=O)N(CCc3ccccc3)C2=O)cc1OC (stereo not drawn) | 42.5* | -6.4 | 4.2 | 6.5 | -2.0 | -7.4
CN(C)CC(=O)N[C@H]1CC[C@H](CCNC(=O)Nc2ccc(F)cc2)O[C@@H]1CO | x | x | x | 6.9 | x | x
COCC(=O)Nc1ccc2c(c1)C(=O)N(C)[C@H]1CC[C@@H](CC(=O)NCc3ccc(OC)cc3)O[C@H]1CO2 | x | x | x | -1.4 | x | x
CC(C)c1ccc(NC(=O)C(c2ccccc2)N2CC(=O)Nc3ccccc32)cc1 (stereo not drawn) | 14.6 | -9.0 | x | 65.8* | -3.5 | -6.1
CCS(=O)(=O)c1ccc(C(=O)NC2CC2)c(Cl)c1Cl | -1.3 | -5.9 | -5.0 | x | 1.3 | 60.0*
CC(=O)c1cccc(Nc2nc(-c3ccccc3)cs2)c1 | 20.8 | -8.8 | 130.0* | 7.4 | -5.6 | 12.0
Nc1nnc(SCC(=O)c2ccc3ccccc3c2)s1 | x | -1.4 | x | 52.4* | -3.3 | 75.3*
C=CCn1c2ccccc2c(=O)c2cc(C#CC[C@@H](C)O)ccc21 | 36.1* | -7.5 | 94.2* | 52.5* | -3.6 | x
O=C(O)c1ccc(COc2ccc3c(c2)CCC3)cc1 | 33.0* | -4.2 | 24.5 | x | -5.8 | 16.0
CCCCCCCCS(=O)c1sc2nc3c(cc2c1N)CCCC3 (stereo not drawn) | x | -2.9 | x | 1.4 | -0.2 | x
O=C(C[C@@H]1C=C[C@@H](NC(=O)c2cccnc2)[C@@H](CO)O1)NCCN1CCCCC1 | x | x | x | -4.5 | x | x
CCC(C(=O)N1CCN(Cc2ccc3c(c2)OCO3)CC1)n1c(=O)[nH]c2ccccc2c1=O (stereo not drawn) | 0.7 | 2.9 | 1.4 | 2.0 | -0.3 | 70.1*
COc1ccc(CN2C(=O)c3cccnc3C2=O)cc1S(=O)(=O)NC1CCCCC1 | -1.6 | -4.8 | -0.7 | -3.4 | -4.0 | 69.0*
c1ccc2nc(SCc3cn4ccccc4n3)cnc2c1 | 38.3* | -2.5 | 57.1 | x | -8.4 | 51.6
O=C(C[C@@H]1CC[C@H]2[C@@H](COC[C@H](O)CN2C(=O)c2cnccn2)O1)N1CCN(c2ccccc2)CC1 | x | x | x | -3.5 | x | x
O=C(N[C@H]1C=C[C@H](CC(=O)N2CCCCC2)O[C@H]1CO)c1cccc(F)c1 | x | x | x | -7.7 | x | x
COC(=O)c1cc(-c2ccc(OC)cc2)n[nH]1 | -1.7 | -2.8 | 91.4* | u | 1.6 | -14.3

Screening data (PubChem BioAssay)
